# Screening results as filed in PubChem.
# An excerpt weighted towards active compounds, which were near 5% of everything screened.
# USP2a inhib – inhibitors of human ubiquitin-specific protease USP2a. O75604. USP2a enzymatic assay, qHTS inhibition. Potency, µM (series often up to 38.3 µM), for inactives: at the highest dose activity change, negative = inhibition, usual class: inhibitors. actives 0.1% (n = 60,000). AID 927; also: nearly all actives have a fitted effect of over 60% in size
#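 Coupled readout: USP2-cleaved Ub-PLA2 (20nM final) turns over NBD C6-HPC (20uM final), Ex 460nm/Em 535nm after 2.5 h, time-zero read flagging artifacts. Enzyme (20nM final, pH 8.0 Tris) given 30 min RT with compound first; NEM defines full inhibition.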
# Caspase-7 inhib – allosteric or competitive inhibitors of human caspase-7 | Potency, µM (doses to about 57.5 µM), without a hit: top-dose activity change, negative = inhibition, actives largely listed as inhibitors | actives 0.02% (n = 75,000) | P55210 | recombinant caspase-7, Ac-DEVD-AFC fluorescence rate; active = well fitted inhibition curve with a large enough effect in the main read-out, with a control signal flat, not every such curve was filed as active; inconclusive = small, poorly fitted or top-dose-only effect, or a change in a side signal; also: % of control where 0% means no effect
# Target sequence (P55210 24-198 limits assumed): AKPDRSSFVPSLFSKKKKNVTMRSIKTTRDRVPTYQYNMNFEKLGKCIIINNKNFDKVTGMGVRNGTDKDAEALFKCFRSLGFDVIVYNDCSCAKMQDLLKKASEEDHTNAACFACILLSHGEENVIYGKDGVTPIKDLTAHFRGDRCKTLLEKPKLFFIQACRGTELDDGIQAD
# Target sequence (P55210 207-303 limits assumed): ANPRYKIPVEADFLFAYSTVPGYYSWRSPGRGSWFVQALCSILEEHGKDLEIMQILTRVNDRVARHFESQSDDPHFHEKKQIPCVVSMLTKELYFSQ
# CRE Fsk mod – CRE-bla signaling modulation under forskolin stimulation; CHO CRE-bla reporter (cAMP response element driving beta-lactamase), forskolin EC10, beta-lactamase ratio; Potency, µM (highest dose often 38.2 µM), without a hit: at the highest dose activity change, negative = inhibition, actives largely listed as activators; actives 2.5% (n = 71,000); AID 662; active = well fitted activation curve with a large enough effect in the signal ratio, with a control signal flat, not every such curve was filed as active; inconclusive = small, poorly fitted or top-dose-only effect, or effect the other way, or a change in a side signal; the % refers to the signal ratio; also: % of control where 0% means no effect
#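 Modulation of forskolin-driven signalling is measured in CHO cells carrying a CRE-controlled beta-lactamase reporter. Cells are stimulated with EC10 NKH 477 in the presence of titrated compound for 3 h at 37 °C, then loaded with CCF4 for 2 h at room temperature.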
# HEK293 cAMP cs – counter-screen for TSHR agonists: cAMP increase in parental HEK293; parental HEK293 CNG cAMP sensor, membrane potential fluorescence; Potency, µM (titrated, usually from 57.1 µM), for inactives: top-dose activation, actives largely listed as activators; actives 2.5% (n = 73,000); AID 938; also: % of control where 0% means no effect; nearly all actives have a fitted effect of over 55% in size
#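 Parental HEK 293 cells stably expressing a cAMP-gated CNG channel were loaded with membrane potential dye containing 100 uM RO 20-1724 for 60 min. Compound added for 30 min; depolarization read as fluorescence intensity at 590 nm.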
# TSHR agonist – activates the human thyroid stimulating hormone receptor; P16473; HEK293-CNG-TSHR cells (CNG channel as cAMP sensor), membrane potential dye, cAMP; Potency, µM (series often up to 57.1 µM), inactives show at the top dose activation, most hits filed as activators; actives 0.48% (n = 73,000); AID 926; active = well fitted activation curve with a large enough effect in the main read-out, with a control signal flat, not every such curve was filed as active; inconclusive = small, poorly fitted or top-dose-only effect, or a change in a side signal; inactive = no such curve, though single readings can be large or run the other way; % of control where 0% means no effect;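 also: the control signal comes from parental cells without the receptor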
#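 HEK 293 cells stably expressing TSHR and a cAMP-gated CNG channel; parental CNG-only cells as counterscreen. Cells preloaded 60 min with membrane potential dye plus 100 uM RO 20-1724, then compound 30 min; fluorescence read at 590 nm.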
# Caspase-1 inhib – caspase-1 (human) inhibition, allosteric or competitive; P29466; Caspase-1 enzyme, Ac-WEHD-AFC fluorogenic rate; Potency, µM (highest dose often 57.5 µM), for inactives: at the top dose activity change, negative = inhibition, actives largely listed as inhibitors; actives 0.03% (n = 75,000); AID 900;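 also: plate controls were vehicle for no effect and no substrate for full effect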
# Target sequence (P29466 120-297 limits assumed): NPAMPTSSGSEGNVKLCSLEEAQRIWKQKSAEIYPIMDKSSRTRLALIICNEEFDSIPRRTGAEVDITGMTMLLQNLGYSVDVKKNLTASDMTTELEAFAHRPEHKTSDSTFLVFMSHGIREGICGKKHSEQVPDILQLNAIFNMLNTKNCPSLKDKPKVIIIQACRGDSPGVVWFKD
# Target sequence (P29466 317-404 limits assumed): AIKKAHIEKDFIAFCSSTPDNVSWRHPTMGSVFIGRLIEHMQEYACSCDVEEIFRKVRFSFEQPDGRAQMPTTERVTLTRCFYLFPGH
# * = called active by the depositor; u = inconclusive; x = not tested or not shown; [ ] = another dose, or the depositor's remark. Unless noted, calls follow the shape of the dose curve; as a rule, active = well fitted curve in the direction sought with a large enough effect; inconclusive = small, poorly fitted or top-dose-only effect, or another doubt; inactive = no such curve, though single readings can be large; an effect the other way counts as inactive or inconclusive. Potency is read from the fitted curve at half-maximal effect.
SMILES,USP2a inhib,Caspase-7 inhib,CRE Fsk mod,HEK293 cAMP cs,TSHR agonist,Caspase-1 inhib
O=c1oc2ccccc2n1Cn1c(=O)oc2ccccc21,1.9%,2.4%,-0.5%,26.7%,x,-0.8%
O=C(c1ccc(-c2ccccc2)cc1)N1CCN(c2ncccn2)CC1,17.4%,-2.9%,u,25.1µM*,u,-2.7%
c1ccc(Cc2nn3c(COc4ccccc4)nnc3s2)cc1,24.9%,-11.7%,-4.3%,0.7%,-1.7%,-0.5%
CCCCS/C(=C(/C#N)C(N)=O)c1cc2c([nH]1)CCCC2,9.0%,-1.2%,-14.5%,5.01µM*,u,-1.6%
CCn1c(=N)c(C(=O)OC)cc2c(=O)n3ccccc3nc21,-7.1%,u,10µM*,u,u,x
O=C(c1ccco1)N1CCN(S(=O)(=O)c2ccc(C3CCCCC3)cc2)CC1,14.1%,-2.3%,2.7%,25.1µM*,u,1.6%
CC(=O)O[C@H]1C(=O)[C@]2(C)[C@H]([C@H](OC(=O)c3ccccc3)[C@@]3(O)C[C@H](OC(=O)[C@@H](O)[C@@H](NC(=O)c4ccccc4)c4ccccc4)C(C)=C1C3(C)C)[C@]1(OC(C)=O)CO[C@@H]1C[C@@H]2O,x,x,u,1.0%,0.4%,x
CCCN(Cc1cc2cc(C)ccc2[nH]c1=O)C(=O)c1cccc(OC)c1,18.5%,-2.1%,u,18.2%,20.1%,0.0%
CCn1c(=N)n(CC(O)COc2cccc(C)c2)c2ccccc21 (stereo unspecified),-3.8%,-2.2%,u,u,u,0.0%
CCCCOc1ccccc1NC(=O)c1ccco1,-9.1%,0.7%,u,15.8µM*,u,-1.5%
COC(=O)NC(c1ccc2ccccc2c1)C(C(C)=O)C(=O)OC (stereo unspecified),x,-0.5%[11.5 µM],x,3.3%[11.4 µM],12.1%[11.4 µM],-1.5%[11.5 µM]
CN(C)c1ncc2nc(-c3ccccc3)c(=O)n(C3CC3)c2n1,-3.8%,u,u,u,u,x
Cn1nnnc1Sc1ncnc2scc(-c3ccccc3)c12,27.1%,-12.7%,0.501µM*,u,u,-2.5%
c1ccc(-c2ccccc2-c2nc(-c3cccnc3)no2)cc1,-12.6%,-2.2%,10µM*,u,u,-2.1%
CN(C)CCCNC(=O)c1ccc(Cc2nc3ccccc3[nH]2)cc1,x,-0.4%,x,-8.0%,-7.3%,-3.3%
CC(=O)NCCn1c(C)cc2ccccc21,x,-0.7%,u,11.1%,14.1%,u
c1ccc(CCc2cccnc2)nc1,x,-1.9%[11.5 µM],8.6%[7.6 µM],3.9%[11.4 µM],0.0%[11.4 µM],-1.7%[11.5 µM]
O=C(O)c1ccc(OCc2ccccc2)c(Cl)c1,x,1.6%[11.5 µM],2.8%[7.6 µM],20.8%[11.4 µM],4.0%[11.4 µM],0.2%[11.5 µM]
COc1cccc(-c2nc(C(N)=O)c3[nH]c(=O)n(-c4cccc(Cl)c4)c3n2)c1OC,x,-8.1%,10µM*,2.2%,0.5%,-4.6%
COc1cc(OC)c(-c2nn3c(-c4ccco4)nnc3s2)cc1OC,25.7%,-6.1%,3.16µM*,-1.8%,1.6%,-7.4%
CCOC(=O)c1[nH]c(CSc2nnnn2-c2ccccc2C)c(C(=O)OCC)c1C,6.9%,-10.2%,2.51µM*,u,u,-11.5%
COC(=O)c1cc2sccc2n1CC(=O)Nc1cccc(SC)c1,38.6%,-2.9%,-9.8%,25.1µM*,u,-1.4%
CC(C)n1c(=N)c(C(=O)NCCc2ccccc2)cc2c(=O)n3ccccc3nc21,15.6%,u,10µM*,-82.4%,u,x
N=c1n(Cc2ccccc2)c2ccccc2n1CC(O)COc1ccccc1 (stereo unspecified),18.1%,-7.0%,u,4.5%,16.7%,0.4%
CCC(C)Sc1nc2c(c(=O)[nH]c(=O)n2C)n1Cc1ccccc1Cl (stereo unspecified),x,-1.9%,5.01µM*,8.8%,19.3%,-2.4%
SMILES,USP2a inhib,Caspase-7 inhib,CRE Fsk mod,HEK293 cAMP cs,TSHR agonist,Caspase-1 inhib
CN(C)c1ncc2nc(-c3ccc(F)cc3)c(=O)n(CCc3ccccc3)c2n1,-6.6%,u,u,u,u,x
CCc1ccc(N/C(SC)=C(/C#N)C(N)=O)cc1,0.9%,-0.8%,0.7%,24.0%,-1.3%,0.4%
N#Cc1cccc(-c2nc3cnc(N4CCOCC4)nc3n(C[C@H]3CCCO3)c2=O)c1,30.5%,u,u,u,u,x
CCN1C(=O)c2cccc3c(S(=O)(=O)Nc4ccccn4)ccc1c23,4.4%,u,u,0.9%,2.7%[11.4 µM],x
NCCOc1ccccn1,x,-0.2%[11.5 µM],25.3%[7.6 µM],27.2%[11.4 µM],0.0%[11.4 µM],-0.1%[11.5 µM]
Cc1ccc(S(=O)(=O)N[C@H]2COC(=O)[C@@H](C)COC(=O)[C@H](C)NC(=O)C/C=C\[C@H]2C)cc1,x,1.1%[11.5 µM],x,-0.4%[11.4 µM],7.9%[11.4 µM],-3.2%[11.5 µM]
Cc1cc(C)nc(SCNC(=O)c2ccc(F)cc2)n1,6.4%,0.4%,u,-3.1%,-5.6%,1.0%
CCCCn1c(=N)n(CC(O)COc2ccccc2)c2ccccc21 (stereo unspecified),x,3.1%,-7.1%,1.26µM*,u,-0.1%
COCc1cc(C)nc2sc(C(=O)N3CCN(c4ccccc4)CC3)c(N)c12,x,-16.2%,u,5.7%,0.8%,-12.4%
Cc1cc(NC(=O)CSc2nc3ccccc3c(=O)n2C2CCCC2)no1,-0.6%,-1.5%,12.6µM*,23.6%,x,-3.7%
CCCc1noc2c1/C(=N\O)CC(CC(C)SCC)C2 (stereo unspecified),x,-3.4%,x,15.7%,25.1µM*,0.1%
CN1C(=O)Cn2c1nc1ccccc12,x,2.3%,0.1%,20µM*,u,-1.2%
O=C1[C@H]2[C@H]3[C@H](O)[C@H](O)C/C(=N/OC[C@@H](O)COCc4ccco4)[C@@H]3CC[C@@H]2C(=O)N1c1cccc(Oc2ccccc2)c1,x,0.1%[11.5 µM],x,7.0%[11.4 µM],x,-0.4%[11.5 µM]
C/C(CCN1CCCc2nc(C)c(C)cc21)=N\O[C@@H](C)CN1CCCCc2nc(C)c(C)cc21,x,-2.5%[11.5 µM],x,6.2%[11.4 µM],14.6%[11.4 µM],-2.5%[11.5 µM]
COc1ccc(-c2nc3c(c4c2CC(C)OC4)CN(CCC(C)C)CC3)cc1 (stereo unspecified),x,-5.3%[11.5 µM],x,0.9%[11.4 µM],3.6%[11.4 µM],-3.4%[11.5 µM]
COCCn1c(=S)[nH]c2cc(C(=O)N3CCc4ccccc43)ccc2c1=O,45.2%,-3.3%,u,15.8µM*,u,-1.9%
Cc1sc2ncnc(SCC(=O)NC(=O)NCc3ccco3)c2c1C,23.2%,-25.7%,12.6µM*,8.6%,-0.8%[11.4 µM],-2.6%
CCOC(=O)c1c(-c2cccs2)csc1NC(=O)COC(=O)c1c(C)noc1C,-5.3%,-1.3%,2.51µM*,24.4%,3.4%[11.4 µM],-3.3%
Cc1ccc2[nH]c(=O)c(C(c3nnnn3C(C)(C)C)N(Cc3ccco3)CC3CCCO3)cc2c1 (stereo unspecified),4.2%,-21.0%,u,u,u,u
C[C@H](O)[C@H](O)[C@@H]1CNc2nc(N)[nH]c(=O)c2N1,89.9%,u,2.2%,-3.1%,9.2%,3.3%
